# Experimental data from ChEMBL document CHEMBL4513216, “Probing the Open Global Health Chemical Diversity Library for Multistage-Active Starting Points for Next-Generation Antimalarials” (ACS Infect Dis, 2020).
# Out of some 69,000 compounds screened, about 8,600 (12%) showed an effect of 50% or more. Many of the other results were omitted from the sample, so strong results are more common in it than they were.
# Tested on: Plasmodium berghei
# Assay: Screen against P. berghei liver stage (PbLuc), transformed with Luciferase, at 10uM
# Type: functional, HepG2
# Conditions: tested at 10 uM
row,SMILES,INHIBITION [%]
1,O=C(CC1CCCC1)N1C[C@H](OCc2ccncc2)[C@H]2OCCC[C@H]21,-32
2,Cc1ccc(NS(=O)(=O)c2cnn(-c3ccccc3)c2)c(C(=O)O)c1,22.5
3,CSC1(CNC(=O)N(C)Cc2ccc(Cl)s2)CCOCC1,19.1
4,CC(=O)Nc1ccc(CNCC(O)c2ccccc2)cc1 (configuration not stated),39.7
5,CC(C)(C)CC(=O)N1CCCC2(CC(C(=O)Nc3ccccc3)=NO2)C1 (configuration not stated),-32
6,CS(=O)(=O)Nc1ccn(Cc2ccc(F)cc2Cl)n1,31.7
7,Cc1nn(C)c(Cl)c1C1CCCN1C(=O)c1ccc(C(N)=O)cn1 (configuration not stated),84.3
8,O=C(NCc1nc(C2CC2)no1)N1CCOC(c2ccccc2F)C1 (configuration not stated),35
9,CN(C)C(=O)CNC(=O)CCn1ncc2c(Cl)cccc21,-15.8
10,O=C(c1cnccn1)N1C[C@H]2CC[C@@H](C1)N(C(=O)CCc1ccsc1)C2,-69.6
11,Cc1n[nH]c(C)c1Sc1ccccc1NC(=O)N1CCOCC1,30.3
12,O=C1CC(c2ccc(CO)o2)c2cnn(Cc3ccco3)c2N1 (configuration not stated),67.6
13,Cc1cnc(N2CC[C@@]3(O)CCCC[C@H]3C2)nc1-c1ccnn1C,30.4
14,Cc1ccsc1C(=O)N1CCCC(c2[nH]ncc2S(C)(=O)=O)C1 (configuration not stated),17.4
15,Cc1nn(C)cc1CN(C)C(=O)c1ccncc1,69.9
16,O=C(c1ccc(F)cc1)N1C[C@H]2CCC[C@@]2(COCc2ccncc2)C1,16.8
17,CN(Cc1ccco1)Cc1ccccc1CNC(=O)c1cc[nH]n1,30.1
18,CCOCC1CN(C(=O)Cc2ccccn2)Cc2cnn(CC)c21 (configuration not stated),54.4
19,CCC1(C)Cc2ccccc2-c2nc(NCCCO)nc(O)c21 (configuration not stated),28.4
20,Cc1c(S(=O)(=O)N2CCCCC2c2nnc(-c3cccs3)o2)cnn1C (configuration not stated),-11.28
21,CN1CCCCC12Cc1ccccc1CN(C(=O)c1ccccc1)C2 (configuration not stated),10.1
22,CCCn1c(C)cc(C(=O)CN2C(=O)c3ccccc3CS2(=O)=O)c1C,31.8
23,CCc1noc(CS(=O)(=O)C/C=C/c2ccccc2)n1,12.4

row,SMILES,INHIBITION [%]
1,Cc1cnc(-c2nc(C3CCN(C(=O)Cc4ccsc4)CC3)no2)cn1,2.71
2,Cc1nccn1[C@@H]1CC[C@@H](NC(=O)CCOc2ccccc2)[C@H]1O,21.7
3,O=C(c1cccs1)N1CC[C@H]2C[C@@H](c3nnc(C4CC4)o3)O[C@@H]2C1,26.7
4,COC(=O)[C@@H](NC(=O)c1snnc1-c1ccc(OC)cc1)C(C)C,24.7
5,O=C(CCN1CCC(C(=O)c2cc(F)ccc2F)CC1)NC1CCCC1,36.2
6,Cc1ccc(F)c(C(=O)N2CCC(Nc3ccc(C)nn3)CC2)c1,-15.5
7,COCc1cc(NCC(F)(F)F)n2nccc2n1,7.24
8,Cc1ncsc1-c1nc(CC2CCN(C)CC2)nn1Cc1ccccc1,47.5
9,O=C(c1ccc(Cl)o1)N1CCCC(c2cc(C(F)(F)F)[nH]n2)C1 (configuration not stated),63.4
10,COc1ccc(CCCN(C)C(=O)c2cc(C(C)=O)c[nH]2)cc1OC,-46.6
11,O=C(O)c1cc2c(nc1N1CCCC1)CCN(C1CCOCC1)CC2,-15.3
12,COc1ccccc1N1CCC(CNCc2cccc(OC)c2OC)C1 (configuration not stated),59.4
13,Nc1cc(C(=O)N2CCC(Oc3cccc(C(F)(F)F)c3)CC2)ccn1,38.3
14,Cc1ncsc1CN1C[C@@H]2CCCO[C@@H]2[C@H](Nc2ccccn2)C1,34.2
15,Cc1cccc(S(=O)(=O)N2C[C@@H]3C[C@@H](c4nc(C)no4)O[C@@H]3C2)c1,49.4
16,OC1(CNc2ccccc2)CCNCC1,20.9
17,FC1(F)CCN(Cc2cccnc2)CC12CCN(c1ccccn1)C2 (configuration not stated),68.2
18,Cc1ccc(-c2nc(CN3CCCC(C(=O)N(C)C)C3)cs2)o1 (configuration not stated),35.9
19,O=C(C1CCC1)N1CCC2(CCN(Cc3cccc(F)c3)CC2)CC1,45.7
20,Cc1nc(NCc2ccccn2)c2c(n1)c(C)nn2C,57.4
21,Cc1cc(N2CCN(C(=O)c3cc(Cl)c[nH]3)CC2)nc(C(C)C)n1,24.6
22,CC(CNC(=O)c1ccc(Cl)cc1I)N1CCCC1 (configuration not stated),17.4
23,O=C(C1CCC1)N1C[C@@H]2CCN(c3cccnc3)C[C@@H]2C1,5.96

row,SMILES,INHIBITION [%]
1,COCc1cccc(NC(=O)NCCCN(C)S(C)(=O)=O)c1,-10.8
2,O=C1CCCN1c1cccc(CNCc2nc(C3CC3)no2)c1,29.6
3,O=C(CC1[C@H]2CN(C(=O)c3cccnc3)C[C@@H]12)Nc1cccnc1 (some centres not stated),34.6
4,O=S(=O)(c1ccccc1)N1CCC2(CCCN2Cc2cccc(F)c2)C1 (configuration not stated),78.8
5,CN(C)C(=O)N1CCc2c(CNc3ncccn3)cncc2C1,6.38
6,COc1ncc(NC(=O)Nc2cc(C)ccc2OC)cn1,42.6
7,CC(C(=O)N1CCCN(c2ccc(C#N)cc2)CC1)n1cccn1 (configuration not stated),10
8,CC(CN1CCOCC1)n1cncc1-c1cnn(Cc2ccccc2)c1 (configuration not stated),-3.135
9,Cn1cc(CN2C[C@@H]3COC[C@H](C(=O)Nc4cccnc4)[C@@H]3C2)cn1,0.542
10,CC(C)N[C@@H]1CO[C@H](CNC(=O)Nc2ccccc2)[C@H]1O,50.2
11,Cc1nc(-c2ccccc2)n(CC(=O)NC2CCCC2)n1,7.27
12,c1cncc(CNCc2cccs2)c1,6.26
13,CN1CCn2nc(-c3nc4ccccc4n3C)cc2C1,36.4
14,Cc1nc(N2C[C@@H](CN3CCCCC3)[C@@H](CO)C2)c2sccc2n1,46.4
15,CC1CN(C)c2ccccc2CN1C(=O)c1cc[nH]c(=O)c1 (configuration not stated),-18.3
16,Cn1cc(CN2CCC(F)(F)C3(CCN(c4cccnc4)C3)C2)cn1 (configuration not stated),15.4
17,CC1CN(CC(=O)NC2CCCC2)CCN1c1ccc2nncn2n1 (configuration not stated),50.4
18,CC(C)c1nc(COc2cccc3c2NC(=O)CO3)cs1,79.1
19,CNc1ccc(Cl)cc1C(=O)N1CCC(Cn2cc(CN)nn2)CC1,21.2
20,Cc1cc(S(=O)(=O)N2C[C@H](C3CC3)[C@@H](N)C2)c(C)s1,1.71
21,CC(C)(C)C(=O)NCC(=O)NCC1CCCS1 (configuration not stated),91.1
22,COc1ncccc1CN1Cc2nnn(C)c2C(COCC2CC2)C1 (configuration not stated),28.4
23,CC(Cn1ccnc1)NC(=O)N1CCCN(Cc2cccs2)CC1 (configuration not stated),21.5

row,SMILES,INHIBITION [%]
1,CN(C)CCO[C@H]1CN(C(=O)c2ccc3c(c2)OCO3)[C@@H]2COC[C@H]12,-20.8
2,CCN(CC)C(=O)CN(C)C(=O)c1ccc(-c2ccsc2)nc1C,59.5
3,Cc1cc(NC(=O)c2ccc(CN3CC[C@H](O)C3)cc2)ccc1F,90.3
4,Cc1nc2ccccc2n1Cc1cc(C(=O)NC2CCOC2)no1 (configuration not stated),11.1
5,CC(C)N1CCN(C)CC1c1nnc2ccc(C(=O)N3CCCC3)cn12 (configuration not stated),82.8
6,c1cnc(N2CCOC3(CCCN(c4cnccn4)C3)C2)nc1 (configuration not stated),-13.7
7,CC1=Nc2c(c(=O)[nH]n2C(C)C)C(c2ccsc2)S1 (configuration not stated),30
8,CC1CCCN(C(=O)c2csc(S(N)(=O)=O)c2)CC1 (configuration not stated),11.5
9,Cc1nc2ccc(C(=O)N3CCn4c(C)nnc4C3)cc2nc1C,1.56
10,Cn1ncc2c(N3CCC(CC(=O)N4CCCC4)CC3)ncnc21,11.9
11,O=C(NC1CCN(CC2CCCC2)C1)N1CCC(OCC2CC2)CC1 (configuration not stated),39.7
12,O=C(NCc1nncn1C1CCCCC1)C1COc2ccccc2O1 (configuration not stated),35.4
13,CCc1nc(NCCCn2cccn2)c2c(n1)c(C)nn2CC,64
14,Cc1nc[nH]c1CN1CCCN(c2nc3ccccc3s2)CC1,76.6
15,O=C(NCC1CC1)C12CC(CN1Cc1nccs1)C2,82.2
16,CC(C)OCCN1CCC(Nc2ncc(Br)cn2)CC1,28.7
17,COc1ccc(OC2CCN(C(=O)CCc3n[nH]c(C)n3)CC2)cc1,-4.23
18,Cc1cc(NC(=O)CN2CCn3c(nnc3C(C)C)C2)n(C)n1,22.2
19,Cc1nccc(CNc2cc(N3CCCC3CO)ncn2)n1 (configuration not stated),-0.219
20,c1ccc2c(N3CCCC3Cn3cccn3)ncnc2c1 (configuration not stated),76.9
21,CSc1ccc(CN2CCC(CCC(=O)Nc3ccccc3)CC2)cc1,64.5
22,CCOC(=O)[C@H]1[C@@H](O)C(=O)N(C)C12CCN(C(=O)OC)CC2,29.8
23,N#Cc1ccc(C(=O)N2CC[C@H]3[C@H]2CCN3CC2CC2)cc1,27.2

row,SMILES,INHIBITION [%]
1,COCCN1CCC2(CCCN(Cc3ccoc3)C2)C1=O (configuration not stated),8.74
2,Cc1ccc(-n2nnc(C(=O)O)c2C)c(C)c1,14.2
3,CC(=O)N1CCCN(CC(C)(O)c2cccc(C(F)(F)F)c2)CC1 (configuration not stated),64.5
4,Cc1nc(N2CCN(c3ccccc3)CC2)c2c(n1)c(C)nn2C,25.1
5,Cc1noc(-c2ccnc(N3CCN(C4CCOCC4)CC3)c2)n1,10.7
6,CCOc1ccc2ccccc2c1CNCC1CCS(=O)(=O)C1 (configuration not stated),57.3
7,O=C(NCc1cccs1)[C@H]1CC[C@@H]2[C@@H](CCN2C2CCC2)O1,-4.88
8,COCCN(CCOC)C(=O)NC1CCCCC1,50.8
9,Cc1nn(C)c2cn(CC(=O)N3CCN(c4ccccc4)CC3)nc12,30.8
10,Cc1c[nH]c(CN2CCCCC2CCN(C)C)c(C)c1=O (configuration not stated),38.8
11,c1cc(CCNc2ccc(CC3CCNC3)cn2)ccn1 (configuration not stated),19.3
12,COc1ccsc1C(=O)NCCNc1ccccc1,-33
13,CS(=O)(=O)N1CCN(c2ccnc(N3CCCCC3)n2)CC1,58.5
14,CC1CCCCN1CCNC(=O)c1ccn(-c2ccc(F)cc2)n1 (configuration not stated),34.1
15,Cc1cc(OC(F)F)c(C(=O)N2CC[C@H](O)C2)s1,3.58
16,Cc1cc(CN(CCCO)c2ccccc2)on1,56.5
17,COCC(=O)N1CCN(c2cc(C)nc(C3CCCN3C(C)=O)c2)CC1 (configuration not stated),32.3
18,O=C(C1CCCCC1)N1CCC(c2n[nH]c3nccnc23)CC1,44.1
19,Cn1cncc1-c1nnc([C@H]2CCN(C3CCOCC3)C2)o1,4.61
20,O=C1CCc2cc(NC(=O)C3CCCN3c3nccs3)ccc2N1 (configuration not stated),24.3165
